The record followed here is PubChem BioAssay AID2451 (National Center for Advancing Translational Sciences (NCATS), 2010).

Screen size: about 290,000 compounds; about 2,100 (0.72%) were called active. Where a call stands in place of a potency, no number is given. Roughly 4% stayed inconclusive and do not appear here. The call rests on the fitted dose curve; in most records, active means well fitted inhibition curve with a large enough effect; inconclusive means small, poorly fitted or top-dose-only effect, or effect the other way; inactive means flat fitted curve, though single readings scatter. Many of the other results were omitted from the sample, so actives are more common in it than they were.
Potency means the concentration at half of the fitted maximal effect.

Chain of Fructose-bisphosphate aldolase (Giardia intestinalis (strain ATCC 50803 / WB clone C6)) (A8B2U2 whole entry, looked up): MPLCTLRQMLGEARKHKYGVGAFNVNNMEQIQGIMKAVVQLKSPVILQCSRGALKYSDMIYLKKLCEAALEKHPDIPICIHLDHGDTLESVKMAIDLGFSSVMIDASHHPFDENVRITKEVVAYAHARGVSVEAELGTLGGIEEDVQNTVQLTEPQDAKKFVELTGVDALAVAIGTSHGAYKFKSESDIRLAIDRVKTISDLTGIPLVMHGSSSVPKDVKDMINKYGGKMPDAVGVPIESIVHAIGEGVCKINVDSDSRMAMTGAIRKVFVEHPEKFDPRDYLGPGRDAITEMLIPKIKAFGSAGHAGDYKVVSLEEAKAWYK

The assay has as its target Fructose-bisphosphate aldolase (Giardia intestinalis (strain ATCC 50803 / WB clone C6)) (UniProt A8B2U2). The assay is described as follows: qHTS Assay for Inhibitors of Fructose-1,6-bisphosphate Aldolase from Giardia Lamblia. Further: nearly all actives have a fitted effect of over 55% in size. The settings on record: purified Giardia FBPA; series mostly up to 59.6 µM. From the text:
Assay Provider: Osnat Herzberg, University of Maryland
The objective of this project is to obtain compounds that inhibit Giardia lamblia growth. G. lamblia is a human pathogen which afflicts impoverished nations; it is the most common cause of outbreaks of diarrhea in the United States. During the course of our study of potential drug targets in Giardia, we have identified the Class II (Zn2+ functions in electrophilic catalysis) fructose-1,6-bisphosphate aldolase (FBPA) as an excellent candidate for drug targeting. FBPA is a key glycolytic pathway enzyme, essential for G. lamblia survival. The human FBPA belongs to the Class I aldolases, which have a different substrate binding site structure and a radically different catalytic mechanism (employing a lysine-Schiff base intermediate). Therefore, affinity-based or mechanism-based inhibitors of the Giardia FBPA are expected not to interfere with the catalytic function of the human FBPA.
A glyceraldehyde-3-phosphate dehydrogenase/triose phosphate isomerase/NAD/arsenate coupled assay was adapted to the 1536-well HTP format for use in the primary screen. This was done by coupling it to a diaphorase/resazurin/resorufin reaction that can be monitored by fluorescence (excitation, 544 nm; emission, 590 nm). Compounds identified in this screen will be further evaluated by coupling the glycerol-3-phosphate/triose phosphate isomerase/NADH assay to a phenazine methosulfate/tetranitroblue tetrazolium color reaction. False positives due to the dehydrogenases and diaphorase inhibition will be eliminated, and selectivity assay will triage inhibitors of mammalian triose phosphate isomerase and the Class I FBPA. G. lamblia FBPA inhibitors identified by the in vitro analyses will be examined for growth inhibition of Giardia trophozoites, and for cytotoxicity in human cells.
Step,Parameter,Value,Description
1,Enzyme reagent,2 uL,40 nM FBPA
2,Compound,23 nL,3.68 nM-57.5 uM final concentration
3,Time,10 min,RT Incubation
4,Substrate/detection Reagent,2 uL,Substrate + enzyme coupling system + AmpLite Red kit
5,Time,20 min,RT Incubation
6,Detector,525 nm/598 nm (Fluorescence),ViewLux Fluorescence Read (Read 1)
1,Medium-binding black solid-bottom Kalypsys plates. FRD or Kalypsys dispenser, 2 uL of FBPA enzyme. Bottle kept at 4C.
2,Compound Library (10 mM ,1:5 dilution). Pin-transferred for a [final] range of 3.68 nM-57.5 uM.
4,FRD or Kalypsys dispenser, 2 uL of reaction mixture. Bottle kept at 4C and covered in foil to protect from light.
6,ViewLux Protocol 1194; Excitation filter wheel A (525/20 Pol; BODIPY TMR FP), Emission filter wheel B (598/25 S; BODIPY TMR FP S).
Keywords: Fructose-bisphosphate aldolase, FBPA , Giardia lamblia , Giardia, HTS, Inhibitors
With `CCCCC(C(=O)NC(C)(C)C)N(Cc1ccccc1)C(=O)c1snc(C(N)=O)c1N` (stereo unspecified), the Potency result was “inactive”.

Consider `CC(C)(C)c1ccc(Cn2nnc3c(=O)[nH]c(C4CCCN(C(=O)c5ccco5)C4)nc32)cc1` (stereo unspecified), for which the Potency entry was “inactive”.

In the case of `CCN(CC)c1ccc([N+](=O)[O-])c2cccnc12`, the Potency result is “inactive”.

In the case of `Cc1cc(C)n2nc(C(=O)NC(C)(C)C)nc2n1`, the Potency entry was “inactive”.

For the molecule `O=[N+]([O-])c1cccc2ncccc12`, the Potency result is “inactive”.

Regarding `Cc1noc(C)c1-c1ccc2ncnc(NCc3ccc4[nH]ccc4c3)c2c1`, the Potency result was “inactive”.

Consider `C=C(C)CNC(=S)N/N=C/c1ccccc1OCC(=O)O`, for which the Potency was 17.7 µM (active).

Regarding `CCOC(=O)c1cc2cc3ccccc3cc2oc1=O`, the Potency result is “inactive”.

Consider `O=c1[nH]c2ccccc2n2c(-c3ccccc3)nnc12`, for which the Potency was 0.998 µM (active).

Consider `CCc1cccc(NC(=S)N(CCN(C)C)C2CCN(C(C)C)CC2)c1`, for which the Potency result was “inactive”.

With `CC1CCCCN1S(=O)(=O)c1ccc(C(=O)Nc2nnc(-c3cccs3)o2)cc1` (stereo unspecified), the Potency entry is “inactive”.

As to `CCS(=O)(=O)C1=NSC2=NC(=O)/C(=C\c3ccc(OS(=O)(=O)c4ccccc4)cc3)C(=N)N21`, the Potency entry is “inactive”.

For the molecule `O=[N+]([O-])c1ccc(N(CCO)Cc2ccccc2)c([N+](=O)[O-])c1`, the Potency result was “inactive”.

`O=C(Nc1cccnc1Cl)c1cc(-c2ccccc2O)on1`: the Potency entry was “inactive”.

In the case of `COc1cc(Cl)ccc1OCc1cc(C(=O)N2CC[C@@H]3CCCC[C@H]3C2)no1`, the Potency entry was “inactive”.

As to `COC(=O)c1c(NC(=O)COc2ccc(Cl)cc2Cl)sc2c1CC(C)(C)NC2(C)C`, the Potency result was “inactive”.

With `Cc1ccnc(NS(=O)(=O)c2ccc(NC(=O)c3ccc(S(=O)(=O)N4CCOCC4)cc3)cc2)n1`, the Potency entry was “inactive”.

For `Cc1ccc(NC(=S)NCCc2ccc(Cl)cc2)c(C)c1`, the Potency entry is “inactive”.

Regarding `CN1CCN(Cc2ccc(OC(F)(F)F)cc2)CC1`, the Potency entry is “inactive”.

On to `Cc1ccccc1-n1nc(C)c2c1N=C1C(Cl)=CC(Cl)=CN1C2c1ccc(C(=O)O)cc1` (stereo unspecified), for which the Potency was 12.6 µM (active).

As for `Cc1[nH]c(C)c(S(=O)(=O)N2CCC(C)CC2)c1C(=O)N1CCCC1`, the Potency entry was “inactive”.

For the molecule `CCOc1ccccc1NC(=S)NC(=O)CCc1ccccc1`, the Potency result was “inactive”.

Turning to `N#Cc1ccc(C2N=C(c3ccccc3)NO2)cc1` (stereo unspecified), the Potency result is “inactive”.

Turning to `COc1ccc(-c2cn[nH]c2-c2ccc(OC)cc2)cc1`, the Potency result is “inactive”.

With `CSCc1nnc(NC(=O)c2ccc(S(=O)(=O)N3CCCCC3C)cc2)o1` (stereo unspecified), the Potency result was “inactive”.

Regarding `c1ccc(-c2ccc(OCCN3CCOCC3)cc2)cc1`, the Potency result is “inactive”.

Consider `CCN1C(=S)N[C@@H](c2cccc(C(F)(F)F)c2)C(C(=O)OC)=C1C`, for which the Potency result was “inactive”.

With `O=[N+]([O-])c1ccc2nc(-c3ccccn3)[nH]c2c1`, the Potency is 7.92 µM (active).

Regarding `CCOC(OCC)c1ccc(/C=C\c2nccc(N)n2)cc1`, the Potency result was “inactive”.

As to `O=c1o[nH]c(-c2ccccc2)c1N=Nc1c(F)cccc1Cl`, the Potency result was “inactive”.

In the case of `COc1ccc(/C=C/C(=O)NC(=S)NN2CCCCC2c2cccnc2)cc1` (stereo unspecified), the Potency entry is “inactive”.

`Cc1cccc(C(=O)Nc2ccc(Oc3cnccn3)cc2)c1`: the Potency result is “inactive”.

As to `COc1ccc(OCc2cc(C(=O)NCC3(C)COC3)no2)c(Cl)c1`, the Potency entry was “inactive”.

For `CN(Cc1ccccc1)C(=O)CSc1nc2ccccc2[nH]1`, the Potency result was “inactive”.

Turning to `O=S(=O)(Nc1ccccc1Cl)c1cccc2nsnc12`, the Potency entry was “inactive”.

Turning to `Cc1ccc(NS(=O)(=O)c2ccc(-c3ccc(=O)[nH]n3)o2)c(C)c1`, the Potency result was “inactive”.

Regarding `O=c1[nH]c(=O)c2nc3ccccc3nc2[nH]1`, the Potency result was “inactive”.

As for `Cc1ccc(-c2nc3ccccc3[nH]c2=O)cc1`, the Potency result is “inactive”.

`CCOC(=O)c1cnc2[nH]c3ccccc3n2c1=O`: the Potency result was “inactive”.

For `O=[N+]([O-])c1ccc2c(c1)Nc1nc3ccccc3nc1N2`, the Potency result is “inactive”.

With `CCNC(=S)N(CCN(CC)CC)Cc1cc2cc3c(cc2[nH]c1=O)OCCO3`, the Potency entry is “inactive”.

Turning to `O=C1CCCN1CCCNC(=S)Nc1ccc(F)c(Cl)c1`, the Potency was 14.1 µM (active).

In the case of `COc1ccccc1N1CCN(Cc2ccc(OC)c3ccccc23)CC1`, the Potency result is “inactive”.

With `O=C(CSc1nc2ccc([N+](=O)[O-])cc2[nH]1)c1ccc(Cl)cc1`, the Potency result was “inactive”.

Consider `O=C(NC(=S)N1CCCCC1c1cccnc1)c1ccccc1` (stereo unspecified), for which the Potency result was “inactive”.

In the case of `CC(=O)c1ccc(OCCN2CCOCC2)cc1`, the Potency result is “inactive”.

Regarding `O=C(NCc1ccccn1)c1ccc2nc(-c3ccco3)c(-c3ccco3)nc2c1`, the Potency is 2.81 µM (active).

Regarding `O=C(C[n+]1cc(Br)cc2ccccc21)c1ccc(F)cc1`, the Potency entry was “inactive”.

Turning to `COc1ccc(Cl)cc1C(=O)NNC(=O)c1nc2nc(C)cc(C)n2n1`, the Potency was 17.7 µM (active).

As for `CCOc1cc(-c2cc(-c3ccc(NC(C)=O)cc3)nc(N)c2C#N)ccc1O`, the Potency result is “inactive”.

With `Cc1cc(N=Nc2ccc3ccccc3c2)ccc1O`, the Potency result is “inactive”.

Take `C=CCNC(=S)NNC(=O)c1cc(Cl)ccc1OC`: the Potency entry is “inactive”.

For `O=C(Nc1ccc([N+](=O)[O-])cc1)OCCc1ccccn1`, the Potency entry is “inactive”.

`CCc1nn(CCCC(=O)NCc2ccc(C)cc2)c(=O)c2cc3occc3n12`: the Potency entry is “inactive”.

As for `O=C(CN1C(=O)COc2ccccc21)Nc1ccc(F)cc1`, the Potency was 5.61 µM (active).

For `COc1ccccc1C(C)NC(=O)Cc1ccsc1` (stereo unspecified), the Potency entry is “inactive”.

In the case of `CCN1CCc2c(C#N)c(NCc3ccccc3)nc(NCCO)c2C1`, the Potency is 5.61 µM (active).

In the case of `CSc1ccccc1NC(=O)c1cc(Cl)sc1Cl`, the Potency result is “inactive”.

On to `CC(C)(C)c1ccc(C(=O)N2CCN(CCNC(=O)C(=O)Nc3ccc(F)cc3)CC2)cc1`, for which the Potency entry is “inactive”.

As for `COc1ccc(C(=O)NC(=S)N2CCCCC2c2cccnc2)cc1OC` (stereo unspecified), the Potency is 3.55 µM (active).

Turning to `COCCN(CCOC)C(=S)Nc1ccccc1Cl`, the Potency result was “inactive”.

As for `COc1cccc(N(CC(=O)NCc2ccccc2)C(=O)CCC(=O)Nc2nccs2)c1`, the Potency entry is “inactive”.

As for `CC(C)c1ccc(N(C(=O)c2ccco2)C(C(=O)NC2CCCC2)c2cccnc2)cc1` (stereo unspecified), the Potency entry was “inactive”.

Turning to `CCNc1c(NS(=O)(=O)c2ccc(C3CCCCC3)cc2)c(=O)oc2ccccc12`, the Potency entry is “inactive”.

As to `Cc1csc(NC(=O)CN2CCCCCC2)n1`, the Potency was 22.3 µM (active).

Take `COC(=O)[C@@H]1C[C@@]2(O)[C@H](O)[C@H](O)[C@H](O)C[C@H]2N1CC1CCCCC1`: the Potency result was “inactive”.

For `O=C(Nc1ccc(N2CCOCC2)c(Cl)c1)c1ccc(S(=O)(=O)N2CCOCC2)cc1`, the Potency result was “inactive”.

On to `O=C(Nc1ccccc1Cl)O/N=C(/c1ccccc1)c1ccccn1`, for which the Potency was 15.8 µM (active).

As to `Cn1nnc(NC(=S)NC(=O)c2ccccc2)n1`, the Potency was 3.15 µM (active).

Consider `O=C(c1cc(COc2ccc(F)cc2F)on1)N1CCOCC1`, for which the Potency result is “inactive”.

For `CCS(=O)(=O)c1cc([N+](=O)[O-])c(Sc2ccccc2N)s1`, the Potency was 15.8 µM (active).
